The source of these data is PubChem BioAssay AID1347165 (National Center for Advancing Translational Sciences (NCATS), 2019).

Hit rate of the full screen: of about 220,000 compounds, about 5,700 (2.6%) were called active. About 18% were inconclusive and are not listed. Shown is part of a subset that was picked to be rich in actives. Unmarked numbers belong to inactive results. Calls follow the shape of the dose curve; as a rule, active = well fitted inhibition curve with a large enough effect; inconclusive = small, poorly fitted or top-dose-only effect; inactive = no such curve, though single readings can be large or run the other way.
Potency is read from the fitted curve at half-maximal effect.

Sequence of Lysine-specific demethylase 5B (Homo sapiens) (Q9UGL1 whole entry, looked up): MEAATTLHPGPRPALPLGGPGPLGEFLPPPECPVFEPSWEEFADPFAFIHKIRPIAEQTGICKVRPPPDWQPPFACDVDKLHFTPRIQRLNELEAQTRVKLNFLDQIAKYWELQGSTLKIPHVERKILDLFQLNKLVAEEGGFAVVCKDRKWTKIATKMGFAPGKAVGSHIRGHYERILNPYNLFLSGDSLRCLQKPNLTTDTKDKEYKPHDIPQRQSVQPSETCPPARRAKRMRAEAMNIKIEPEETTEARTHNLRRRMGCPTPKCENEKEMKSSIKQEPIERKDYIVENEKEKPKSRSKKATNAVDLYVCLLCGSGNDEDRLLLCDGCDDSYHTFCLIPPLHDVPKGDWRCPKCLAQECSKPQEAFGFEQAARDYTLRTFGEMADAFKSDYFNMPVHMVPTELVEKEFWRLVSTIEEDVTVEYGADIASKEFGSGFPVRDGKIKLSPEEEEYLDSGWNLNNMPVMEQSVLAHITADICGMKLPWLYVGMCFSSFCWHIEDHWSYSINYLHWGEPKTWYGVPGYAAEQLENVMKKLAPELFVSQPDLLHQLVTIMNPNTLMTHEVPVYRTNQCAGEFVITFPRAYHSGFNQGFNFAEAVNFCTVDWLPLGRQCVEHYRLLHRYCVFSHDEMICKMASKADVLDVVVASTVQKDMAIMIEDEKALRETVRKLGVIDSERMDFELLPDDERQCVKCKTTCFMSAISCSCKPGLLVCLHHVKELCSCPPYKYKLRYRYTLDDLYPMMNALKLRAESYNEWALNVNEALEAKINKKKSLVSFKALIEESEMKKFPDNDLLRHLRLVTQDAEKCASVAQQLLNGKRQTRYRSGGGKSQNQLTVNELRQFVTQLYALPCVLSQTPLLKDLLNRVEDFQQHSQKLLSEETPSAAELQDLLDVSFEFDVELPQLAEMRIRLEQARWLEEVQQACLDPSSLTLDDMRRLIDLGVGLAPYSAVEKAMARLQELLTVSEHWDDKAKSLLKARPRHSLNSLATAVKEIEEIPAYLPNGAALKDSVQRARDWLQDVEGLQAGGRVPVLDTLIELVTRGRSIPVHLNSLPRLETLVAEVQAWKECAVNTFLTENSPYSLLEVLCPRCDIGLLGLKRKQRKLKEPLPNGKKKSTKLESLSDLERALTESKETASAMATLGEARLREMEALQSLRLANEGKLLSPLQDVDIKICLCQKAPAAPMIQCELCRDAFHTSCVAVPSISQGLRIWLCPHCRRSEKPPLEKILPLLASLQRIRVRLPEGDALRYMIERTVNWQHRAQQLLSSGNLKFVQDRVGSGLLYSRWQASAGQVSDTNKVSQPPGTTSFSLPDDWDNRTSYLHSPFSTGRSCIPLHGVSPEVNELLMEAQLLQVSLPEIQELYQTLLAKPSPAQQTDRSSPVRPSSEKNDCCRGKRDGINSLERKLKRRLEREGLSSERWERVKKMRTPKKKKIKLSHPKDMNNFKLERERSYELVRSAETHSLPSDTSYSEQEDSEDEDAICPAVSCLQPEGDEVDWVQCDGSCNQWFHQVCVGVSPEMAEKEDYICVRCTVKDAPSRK

The test has as its target Lysine-specific demethylase 5B (Homo sapiens) (UniProt Q9UGL1). The test can be described thus: Primary screen for KDM5B Histone Demethylases FDH-coupled qHTS. Also: nearly all actives have a fitted effect of over 70% in size. As to activity change, negative = inhibition: 0% is about no effect. The settings on record: FDH-coupled NADH fluorescence (FDH is formaldehyde dehydrogenase); series mostly up to 57.7 µM; activity change, negative = inhibition: at the top concentration. An excerpt: Assay Submitter (PI): Qin Yan, Ph.D. (Yale University) and Xiaodong Cheng, Ph.D. (MD Anderson) This project was funded as part of the NCI NEXT Program and Chemical Biology Consortium (CBC) The histone demethylases, KDM5A and KDM5B catalyze the demethylation of lysine 4 on histone H3 (H3K4me3/2). They are overexpressed in a variety of cancers and have been implicated in cancer cell growth, metastasis, drug resistance, and tumor growth. KDM5A is amplified and overexpressed in breast and gastric cancer; and is translocated in leukemia. While KDM5B is highly expressed in human mammary tumors and breast cancer cell lines, but not in normal adult breast tissue. Moreover, knockdown of KDM5B leads to upregulation of tumor suppressor genes, including BRCA1. The goal of this project is to employ qHTS to identify selective small molecule inhibitors of KDM5A/B demethylase activity to better understand the role of KDM5 in cancer and to develop novel therapies. We employed an FDH-coupled assay previously reported by Sakurai et al. to monitor in vitro KDM5 demethylase activity. Compounds showing dose response inhibition are re-acquired, validated, and tested for non-specific interference with the formaldehyde dehydrogenase (FDH) counterscreen. True inhibitors are validated using an AlphaLisa secondary screen, which employs an H3K4(me2-1)-specific antibody to monitor demethylation of a biotin-tagged H3K4(me3) peptide substrate. Inhibitors are profiled against KDM4A and KDM6A AlphaLisa counterscreens to determine level of demethylase specificity; and against the TruHits counterscreen to eliminate non-specific inhibitory activity on the AlphaLISA detection method. Selective inhibitors identified from the primary and secondary screening are tested in cells using immunofluorescence to monitor global H3K4 tri-methylation as a measure of KDM5A/B inhibition. Early Translation Branch (ETB) National Center for Advancing Translational Sciences (NCATS), Rockville, MD National Institute of Health (NIH), Bethesda, Maryland [1] Sakurai, M et al. A miniaturized screen for inhibitors of Jumonji histone demethylases. Mol Biosyst. 2010 Feb;6(2):357-64. doi: 10.1039/b912993f. Epub 2009 Oct 8.
Materials: 1536-well Black, solid bottom, medium binding assay plate is purchased from Greiner Bio-one. The enzymes (KDM5B) and substrate (H3K4me3/2) are provided by the principal investigators. The buffer for this assay is composed of 50mM HEPES at pH 7.5 with 0.01% Tween-20. FDH coupled Demethylase qHTS protocol: Three microliter enzyme mix (buffer + 200nM KDM5BDeltaAP final concentration) is dispensed into the assay plate using the BioRAPTR Flying Reagent Dispenser (FRD; […]). Compound (at various final concentration) and control solution is pin transferred to the assay plate using the Kalypsys 1536-pin tool apparatus. The assay plate is incubated for 10 min at room temperature followed by addition of 1uL substrate mix (buffer + 100uM ascorbic acid, 50uM ferrous ammonium sulfate, 12.5uM H3K4Me3, 25uM a-ketoglutarate, 0.25 mM NAD+, 0.25 U/mL formaldehyde dehydrogenase using the FRD yielding a total reaction volume of 4 uL. Initial fluorescence (Read1) is detected using the PerkinElmer ViewLux plate reader equipped with 340 nm excitation and 450 nm emission filters. The final fluorescence (Read2) signal is obtained after 30 min of room temperature incubation. Delta RFU is calculated (Read2 - Read1) and is used to generated dose response curves.
(In general: In qHTS, concentration-response curves come from the screen itself.)
As to `O=c1oc2ccc(F)cc2cc1S(=O)(=O)N1CCCCCC1`, the “activity change, negative = inhibition” value was 8.94%. Same read-out and setting: the figure for `Cc1cc(C)n(CC(=O)N2CCC3(CC2)NCCc2c3[nH]c3ccccc23)n1` is -19.4%. As to `Cc1nn2c(c1-c1ccccc1C(C)C)N(C(=O)c1cccc(C#N)c1)CCC2`, the “activity change, negative = inhibition” value is 15.3% [at 86.2 µM]. Turning to `CC(C)(C)C(=O)Cn1ccn2nc3c(c2c1=O)CCCC3`, the “activity change, negative = inhibition” value was -24%. On the same count and under the same terms, as for `CC(=O)Nc1cc(C(=O)NCc2ccc(F)cc2)ccc1Sc1ccc(F)cc1`, the figure is -10.4%. For `Cc1cc(-c2cn(C)c(=O)n3cc(COc4ccccc4)nc23)ccn1`, the “activity change, negative = inhibition” value is -26.5% [at 86.2 µM]. As to `COc1cc(F)ccc1-c1ccc(COc2ccc3c(cnn3CCC(=O)O)c2)cc1`, the “activity change, negative = inhibition” value was -20.4% [at 86.2 µM]. For the compound `CCc1noc(-c2cccn3c(CNC(=O)c4cccc(Cl)c4)nnc23)n1`, the Potency was 31.6 µM (active).

Take `CN(Cc1ccc(F)cc1)C(=O)NCc1ccccn1`: the “activity change, negative = inhibition” value is 21.6%. In the case of `c1ccc2c(c1)CCN2C1CN(Cc2cccc3ccccc23)C1`, the Potency is 100 µM (active). As to `O=C([C@@H]1C[C@H](c2ccc(F)cc2)N([S+](=O)([O-])C2CC2)C1)N1CCN(c2ccccn2)CC1`, the Potency was 20 µM (active). With `Cn1c(SCc2ccc(F)cc2)nnc1-c1ccncc1`, the “activity change, negative = inhibition” value is 17.7%. Still for that read-out and setting: the figure for `CC(=O)N1CC(CO)C2(CCN(C(=O)c3ccccc3Cl)CC2)C1` (stereo unspecified) is -9.24%. With `O=C(CCNC(=O)c1cnccn1)Nc1ccccc1Cc1ccccc1`, the “activity change, negative = inhibition” value was 6.99%. On the same count and under the same terms, as for `CC(C)(C)OC(=O)N1CCN(C(=O)c2cc(-c3ccncc3)nc3ccccc23)CC1`, the figure is 8.94%; as for `C=CCNC(=O)C1N(C(C)C)C(=O)C12CCCCC2` (stereo unspecified), -10.2%. Take `CC(=O)c1ccccc1NC(=O)CCc1ncc(-c2c(F)cccc2F)o1`: the “activity change, negative = inhibition” value is -23.2%. For the compound `Cc1ccc(NC(=O)Nc2ccc3nc(N4CCOCC4)cc(C)c3c2)cc1`, the “activity change, negative = inhibition” value was -9.19%. For the compound `NC(=O)c1cccc(-c2ncc3c(n2)OCCN(c2cccc(C(F)(F)F)c2)C3=O)c1`, the “activity change, negative = inhibition” value is -19.4% [at 86.2 µM].

For `Cc1nn(-c2ccc(C(C)C)cc2)c(C)c1[C@@H]1C=C[C@@H](NC(=O)Nc2ccccc2)C1`, the “activity change, negative = inhibition” value was 1.7% [at 86.2 µM].

As for `O=C(NCc1ccc2c(c1)OCO2)c1noc(-c2ccc(F)cc2)n1`, the “activity change, negative = inhibition” value was 7.84%. Regarding `COc1nccnc1NC1CCN(C(=O)NCc2ccccc2)CC1`, the Potency is 28.2 µM (active). As to `Cc1ccc(NC(=O)c2ccc(F)cc2Cl)nc1`, the “activity change, negative = inhibition” value is -6.56%.

In the case of `O=[S+]([O-])(Nc1cccnc1)c1ccc2c(c1)OCCN(Cc1ccc(F)cc1)C2`, the “activity change, negative = inhibition” value was 4.51% [at 86.2 µM].

Turning to `Fc1ccc(Cc2nc3nccc(-c4cc5ccccc5o4)n3n2)cc1`, the “activity change, negative = inhibition” value was -345%. Still for that read-out and setting: the figure for `CCCN1C(=O)NC(CC(=O)N2CCC(O)(c3ccc(C)cn3)CC2)C1=O` (stereo unspecified) is -7.99%; for `CN(CC(=O)N1CCCC1)c1nc(-c2cccs2)nc2ccccc12` it is 4.38%; for `CC(C)(C)Sc1ccc2nn(CC(=O)NCc3ccccc3Cl)c(=O)n2n1` it is -3.69%. Still for that read-out and setting: the figure for `CCc1nc2nc3c(cn2n1)C(=O)CC(c1ccc(Cl)cc1)C3` (stereo unspecified) is -0.51%; for `Cc1noc(C)c1CCCNC(=O)c1ccc(N(C)C2CCOC2)nc1` (stereo unspecified) it is 1.14%.

Regarding `COc1ccc(C(=O)N[C@H](c2cnn(C)c2)C2CC(O)C2)c(F)c1F` (stereo partly specified), the “activity change, negative = inhibition” value was 7%. Take `Cc1nn(-c2ccc(C(C)(C)C)cc2)c(C)c1[C@@H]1C=C[C@@H](NC(=O)c2ccco2)C1`: the Potency was 31.6 µM (active). As to `CN(C)C[C@@H]1CN(S(C)(=O)=O)C[C@H]1NC(=O)c1ccc2ncccc2c1`, the “activity change, negative = inhibition” value was -3.17%. Consider `CC1(C)C2CCC1(CS(=O)(=O)NCCc1c[nH]c3ccccc13)C(=O)C2` (stereo unspecified), for which the “activity change, negative = inhibition” value was -1.56%. Regarding `N#Cc1nc(/C=C/c2ccc(F)cc2)oc1NC1CCCCC1`, the “activity change, negative = inhibition” value is -163%. Same read-out and setting: as for `N#Cc1ccc(CCC(=O)Nc2ccc3ccccc3n2)cc1`, the figure is -9.01%; as for `CN(CCOc1ccccc1Cl)C(=O)c1cc2ccccc2oc1=O`, 5.68%. As to `COc1ccc2c(=O)c(Oc3cccc(C)c3)c(C(F)(F)F)oc2c1`, the “activity change, negative = inhibition” value is -8.82%. As for `O=c1cc(N2CCOCC2)oc2c(NCc3ccncc3)nccc12`, the Potency was 35.5 µM (active). For `Fc1ccc2oc([C@H]3CCN(C4CCOCC4)C3)nc2c1`, the Potency was 44.7 µM (active).

`O=C1c2cnc(-c3ccccc3)nc2OCCN1c1ccccc1`: the “activity change, negative = inhibition” value was -26.1% [at 86.2 µM].

For the compound `Cc1nc2scc(CC(=O)NC(C)C)n2c(=O)c1-c1cc(C)n(-c2cccc(Cl)c2)n1`, the Potency was 28.2 µM (active). As to `COC(=O)CNC(=O)c1nc(-c2ccc([S+](C)(=O)[O-])cc2)c2ccccn12`, the “activity change, negative = inhibition” value was 5230% [at 115 µM]. For `CC1=C[C@@H](CNC(=O)C2CCCCC2)[C@H](C(C)C)C[C@H]1Cc1nc2ccc(F)cc2[nH]1`, the “activity change, negative = inhibition” value was -21.6% [at 86.2 µM]. The same measure, in the same setting: the figure for `COc1ccc(-c2cc(C(=O)N3CCN(CC(=O)N4CCOCC4)CC3)c3ccccc3n2)cc1` is -999%; for `COc1cccc(-c2cc(C3CCN(C(=O)Nc4ccccc4C)CC3)[nH]n2)c1` it is -13.2%. Turning to `CC(NC(=O)c1ccc(F)cc1)C12CC3CC(CC(C3)C1)C2` (stereo unspecified), the “activity change, negative = inhibition” value was 14.3%.

As for `Cc1cccc(C)c1OCC(O)Cn1cnc2c(cnn2-c2ccc(F)cc2)c1=O` (stereo unspecified), the “activity change, negative = inhibition” value was 5.4%.

Consider `Cc1cc(C)nc(NC(=O)Nc2ccc(C)c(F)c2)c1`, for which the “activity change, negative = inhibition” value was 4.73%. On the same count and under the same terms, as for `O=C(O)CC1C(=O)NCCN1Cc1ccc(Cl)c(F)c1` (stereo unspecified), the figure is -18.6%; as for `CC(C)(C)c1ccc(OCC(=O)N2CCC(c3nc4ccccc4s3)CC2)cc1`, 10.7% [at 11.5 µM].
